For the test, the target named is Mothers against decapentaplegic homolog 3 (Homo sapiens) (UniProt P84022). Nature of the test: Smad3 binding inhibitors, lysate ELISA, dose response, cell lysate, secondary confirmation, chemiluminescent ELISA, HEK293 lysate (AID 1058). For orientation: ELISA stands for enzyme-linked immunosorbent assay.

Among the data in PubChem BioAssay AID1058 (Emory University Molecular Libraries Screening Center, 2008) are outcome values, retold here.

Entries with a potency or affinity are not part of this list. The source made the active and inactive calls.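 The calls were made as follows: active = fitted IC50 of 30 µM or less, with percent of control binding at that IC50 of 60 or less; inactive = the rest.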

Mothers against decapentaplegic homolog 3 (Homo sapiens), sequence (P84022 whole entry, looked up): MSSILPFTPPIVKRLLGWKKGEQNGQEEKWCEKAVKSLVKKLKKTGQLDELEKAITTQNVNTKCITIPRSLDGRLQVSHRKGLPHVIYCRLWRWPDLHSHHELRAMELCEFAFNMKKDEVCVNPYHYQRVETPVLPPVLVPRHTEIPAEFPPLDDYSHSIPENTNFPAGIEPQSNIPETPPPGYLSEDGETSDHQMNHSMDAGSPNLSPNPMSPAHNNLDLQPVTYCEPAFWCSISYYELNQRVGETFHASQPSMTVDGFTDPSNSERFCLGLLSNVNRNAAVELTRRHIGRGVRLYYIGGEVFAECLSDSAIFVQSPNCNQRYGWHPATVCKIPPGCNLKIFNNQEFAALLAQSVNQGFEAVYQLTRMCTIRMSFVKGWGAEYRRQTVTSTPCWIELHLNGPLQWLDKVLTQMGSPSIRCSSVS

Turning to `Oc1cc2c(cc1C(c1ccc(F)cc1)N1CCOCC1)OCO2` (stereo unspecified), the call was inactive.
